Measurements reported in the supplement of paper PMC10646978.
± gives the standard deviation.

Legend:
Conditions in all cases: modulator concentration 10 µM
[1] = tested on: RAW-Dual (murine macrophage reporter line); assay: NF-kB reporter (SEAP) activity fold change vs agonist alone; higher = enhanced NF-kB activity
How it was run: (§1)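 Overnight stimulation with a PRR agonist followed pre-incubation for 1 hour at 37 °C with compound at 10 μM final. This was done in RAW-Dual murine macrophage reporter cells seeded at 50 000 per well in 384-well plates. NF-κB (SEAP, QUANTI-Blue absorbance at 620 nm) and IRF (Lucia luciferase, QUANTI-Luc luminescence) were read from the supernatant. Each reporter's fold change relative to the mean agonist-only control on the same plate was averaged over replicate plates.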

[2] = tested on: RAW-Dual (murine macrophage reporter line); assay: IRF reporter (Lucia luciferase) activity fold change vs agonist alone; higher = enhanced IRF activity
How it was run: as §1

[3] = tested on: RAW-Dual (murine macrophage reporter line); assay: viability score (confluency relative to resting cells, overnight) (fraction); higher = more viable, active = viable (0.7 or more)
How it was run: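 A compound met the cutoff when both of two confluency masks exceeded 70% of resting cells. Those masks were made with IncuCyte software from IncuCyte images of RAW-Dual macrophages treated overnight at 10 μM final. This is the basis of the viability score, which is confluency relative to resting cells.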

[4] = agonist: CpG ODN 1826 0.5 ug/mL

Structure (SMILES) | NF-kB reporter [1, 4] | NF-kB reporter ([1]; agonist: LPS 0.1 ug/mL) | NF-kB reporter ([1]; agonist: MPLA […]) | IRF reporter ([2]; agonist: 3'3'-cGAMP 10 ug/mL) | IRF reporter ([2]; agonist: LPS 0.1 ug/mL) | IRF reporter ([2]; agonist: MPLA […]) | viability score [3]
CC1=C(C(=O)N2CCOCC2)C(c2cccs2)NC(=O)N1 (centres undefined) | 1.12 ± 0.18 | 0.973 ± 0.1 | 0.965 ± 0.076 | 0.933 ± 0.047 | 1.07 ± 0.11 | 1.17 ± 0.14 | 0.986 (active)
COc1ccc(CNCc2cccc3ccccc23)cc1 | 0.715 ± 0.12 | 1.06 ± 0.1 | 1.15 ± 0.11 | 0.877 ± 0.035 | 0.945 ± 0.1 | 1.31 ± 0.14 | 0.967 (active)
Cc1ccc(-c2ncnn2-c2ccc(Cl)cc2)cc1 | 0.922 ± 0.072 | 0.785 ± 0.051 | 1.02 ± 0.11 | 0.695 ± 0.036 | 1.26 ± 0.073 | 1.4 ± 0.15 | 1.01 (active)
O=C(O)c1nn(-c2ccccc2)c(=O)c2ccccc12 | 1.12 ± 0.13 | 1.1 ± 0.099 | 1.03 ± 0.027 | 0.955 ± 0.034 | 0.953 ± 0.086 | 0.953 ± 0.26 | 1 (active)
Brc1ccc2ncnc(NCc3ccco3)c2c1 | 0.856 ± 0.14 | 1.98 ± 0.16 | 2.54 ± 0.3 | 0.373 ± 0.021 | 0.647 ± 0.12 | 0.7 ± 0.12 | 0.996 (active)
Br.Cc1ccc(Sc2ccccc2N2CCNCC2)c(C)c1 | 0.328 ± 0.078 | 0.944 ± 0.11 | 1.78 ± 0.15 | 0.491 ± 0.057 | 1.27 ± 0.32 | 1.03 ± 0.12 | 0.527 (inactive)
CC(C)Oc1ccc(C(=O)N2CCC(c3ccccc3)S(=O)(=O)CC2)cc1 (centres undefined) | 0.906 ± 0.061 | 1.07 ± 0.098 | 0.876 ± 0.049 | 0.928 ± 0.049 | 1.13 ± 0.069 | 1.09 ± 0.092 | 0.992 (active)
CC(C)c1noc(CN2CCC(n3nc(C(F)(F)F)n(C)c3=O)CC2)n1 | 0.975 ± 0.13 | 1.11 ± 0.091 | 0.939 ± 0.069 | 0.993 ± 0.05 | 1.08 ± 0.12 | 1.15 ± 0.13 | 1 (active)
CC1(C)CC(=O)C2=C(C1)OC(N)=C(C#N)C21CCCC1 | 1.04 ± 0.18 | 0.94 ± 0.08 | 0.933 ± 0.072 | 0.91 ± 0.025 | 1.13 ± 0.15 | 1.3 ± 0.13 | 1 (active)
CC(C)(C)c1nc(-c2cccc(NS(=O)(=O)c3c(F)cccc3F)c2F)c(-c2ccnc(N)n2)s1 | 2.41 ± 0.12 | 1.77 ± 0.14 | 2.36 ± 0.1 | 0.67 ± 0.079 | 0.818 ± 0.071 | 1.1 ± 0.2 | 0.763 (active)
COc1ccccc1C(=O)Nc1ccc(Nc2ccc(-n3cccn3)nn2)cc1 | 2.27 ± 0.12 | 1.36 ± 0.12 | 1.91 ± 0.092 | 0.334 ± 0.017 | 1.45 ± 0.094 | 1.11 ± 0.1 | 0.721 (active)
CNC(=O)c1cc(Oc2ccc(NC(=O)Nc3ccc(Cl)c(C(F)(F)F)c3)c(F)c2)ccn1.O | 0.151 ± 0.012 | 0.0887 ± 0.0079 | 0.42 ± 0.035 | 0.0171 ± 0.0034 | 0.0276 ± 0.0016 | 0.0325 ± 0.0049 | 0.448 (inactive)
CC1=C(C(=O)Nc2ccc(C)cn2)C(c2ccccc2Cl)C2=C(CCCC2=O)N1 (centres undefined) | 1.01 ± 0.12 | 0.983 ± 0.062 | 0.847 ± 0.053 | 1.02 ± 0.034 | 1.43 ± 0.12 | 1.1 ± 0.08 | 1.01 (active)
CCC(=O)N1c2ccccc2NC2=C(C(=O)CC(c3ccccc3Cl)C2)C1c1ccc(C)cc1 (centres undefined) | 1.02 ± 0.17 | 0.983 ± 0.079 | 0.961 ± 0.15 | 0.837 ± 0.022 | 1.2 ± 0.17 | 1.23 ± 0.36 | 1.01 (active)
CCOC(=O)c1sc(NC(=O)CSc2nc3ccccc3o2)c(C(=O)OCC)c1C | 1.01 ± 0.057 | 1.11 ± 0.09 | 1.06 ± 0.071 | 1.04 ± 0.039 | 1.3 ± 0.096 | 0.995 ± 0.12 | 0.981 (active)
CC(=O)N[C@@H](CS)C(=O)O | 1.1 ± 0.082 | 1.05 ± 0.096 | 1.04 ± 0.052 | 0.931 ± 0.065 | 0.982 ± 0.076 | 1.04 ± 0.087 | 0.995 (active)
C[C@H]1O[C@H]1P(=O)(O)O.NC(CO)(CO)CO | 0.922 ± 0.053 | 1.05 ± 0.064 | 0.977 ± 0.079 | 0.937 ± 0.036 | 1.06 ± 0.15 | 0.989 ± 0.2 | 0.994 (active)
Cl.Cl.OCCN1CCN(CCCN2c3ccccc3Sc3ccc(C(F)(F)F)cc32)CC1 | 0.972 ± 0.047 | 0.893 ± 0.073 | 0.91 ± 0.05 | 0.895 ± 0.042 | 1.03 ± 0.15 | 0.947 ± 0.3 | 0.677 (inactive)
COc1ccc(C2Oc3cc(OC)cc(OC)c3CC2O)cc1 (centres undefined) | 1.01 ± 0.24 | 1.01 ± 0.07 | 1.81 ± 0.81 | 0.881 ± 0.057 | 1.12 ± 0.27 | 1.04 ± 0.1 | 1.01 (active)
COc1ccc(OC)c(NC(=O)COc2cccc3c2OC(C)(C)C3)c1 | 0.489 ± 0.039 | 1.2 ± 0.095 | 1.22 ± 0.053 | 0.777 ± 0.054 | 0.912 ± 0.059 | 1.02 ± 0.077 | 0.976 (active)
Cn1c(=O)[nH]c2nnc(-c3cccnc3)nc2c1=O | 1.09 ± 0.2 | 0.961 ± 0.084 | 0.975 ± 0.081 | 0.927 ± 0.03 | 1.22 ± 0.12 | 1.31 ± 0.13 | 0.881 (active)
CC(C)CC(C(=O)Nc1ccc(Cl)cc1)N1C(=O)c2ccccc2C1=O (centres undefined) | 1.01 ± 0.17 | 0.982 ± 0.085 | 0.938 ± 0.089 | 0.988 ± 0.053 | 1.15 ± 0.21 | 1.21 ± 0.2 | 0.6 (inactive)
CCC1(c2cnc[nH]2)Cc2ccccc2C1 | 0.746 ± 0.13 | 1.09 ± 0.17 | 0.862 ± 0.055 | 0.764 ± 0.21 | 1.33 ± 0.14 | 0.787 ± 0.11 | 0.876 (active)
CN(C)C(=O)COC(=O)Cc1ccc(OC(=O)c2ccc(NC(=N)N)cc2)cc1.CS(=O)(=O)O | 1.04 ± 0.045 | 0.913 ± 0.083 | 1.01 ± 0.079 | 1.07 ± 0.049 | 1.21 ± 0.22 | 1.25 ± 0.4 | 0.829 (active)
CCSc1nc(-c2cccs2)cc(C(F)(F)F)c1C#N | 0.77 ± 0.078 | 1.05 ± 0.069 | 1.66 ± 0.063 | 0.904 ± 0.13 | 1.18 ± 0.12 | 1.9 ± 0.25 | 0.999 (active)
Cc1nc(Nc2ncc(C(=O)Nc3c(C)cccc3Cl)s2)cc(N2CCN(CCO)CC2)n1.O | 1.55 ± 0.37 | 0.307 ± 0.025 | 0.644 ± 0.041 | 0.0905 ± 0.0031 | 0.536 ± 0.063 | 0.656 ± 0.081 | 0.492 (inactive)
Cc1ccc(C(=O)N2N=C(c3ccncc3)CC2(O)C(F)(F)F)cc1 (centres undefined) | 0.764 ± 0.062 | 0.831 ± 0.12 | 0.985 ± 0.097 | 0.86 ± 0.043 | 1.26 ± 0.081 | 1.29 ± 0.14 | 1.01 (active)
